GPR151 ag – activates the human receptor GPR151 | 1% of 650,000 active | AID 1508602 | Q8TDV0 | PathHunter beta-arrestin GPR151 cells, luminescence | activation, % at 11.2 µM; in the data active = activation above about 4.9%
TEAD-YAP inh – TEAD-YAP interaction inhibition. HEK-TIYL cells, TEAD-Gal4/YAP UAS-luciferase luminescence. inhibition, % at 9.12 µM. 1.4% of 640,000 active; in the data active = inhibition above about 32%
MITF inh – human MITF inhibition, primary screen; AlphaScreen MITF homodimerization, bead proximity signal; inhibition, % at 2.6 µM; 0.91% of 650,000 active; in the data active = inhibition above about 50%
FBW7 activator – human FBW7 E3 ligase activation, primary screen; normalized activity (activation), % at 26.1 µM; AID 1259310; 0.13% of 650,000 active; AlphaScreen FBW7–phospho-cyclin E peptide binding, activator screen; in the data active = normalized activity above about 1.9%;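 note: purified mutant Fbw7 with reduced substrate affinity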
Target sequence (Q969H0 whole entry, looked up): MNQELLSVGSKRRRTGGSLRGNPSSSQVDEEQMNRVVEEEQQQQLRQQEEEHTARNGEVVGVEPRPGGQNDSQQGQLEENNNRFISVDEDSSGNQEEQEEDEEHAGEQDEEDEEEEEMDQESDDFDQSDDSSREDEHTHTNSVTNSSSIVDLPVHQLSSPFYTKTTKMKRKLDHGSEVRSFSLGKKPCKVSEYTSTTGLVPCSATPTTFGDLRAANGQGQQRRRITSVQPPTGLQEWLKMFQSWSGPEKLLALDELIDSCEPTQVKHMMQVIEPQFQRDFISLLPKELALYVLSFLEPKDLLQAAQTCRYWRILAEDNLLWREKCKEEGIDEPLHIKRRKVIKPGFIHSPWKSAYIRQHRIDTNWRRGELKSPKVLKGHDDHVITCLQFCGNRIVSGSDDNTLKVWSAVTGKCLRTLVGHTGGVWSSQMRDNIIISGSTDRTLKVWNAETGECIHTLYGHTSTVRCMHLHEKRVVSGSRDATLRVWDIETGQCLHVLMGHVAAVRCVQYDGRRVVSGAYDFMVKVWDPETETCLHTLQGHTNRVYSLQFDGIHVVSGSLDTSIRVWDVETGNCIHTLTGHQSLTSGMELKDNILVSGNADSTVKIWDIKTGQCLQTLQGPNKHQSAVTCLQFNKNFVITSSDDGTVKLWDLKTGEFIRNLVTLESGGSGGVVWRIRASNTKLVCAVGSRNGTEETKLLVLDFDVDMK
Hits are given with their value. Hits are enriched below; roughly 3.5% of the tested compounds scored in any of these assays.

Screening c1ccc(CN2CCC(Nc3nc(Nc4ccc(N5CCOCC5)cc4)c4ncn(-c5ccsc5)c4n3)CC2)cc1 returned GPR151 ag inactive, TEAD-YAP inh 49.1, MITF inh inactive and FBW7 activator inactive.
CCN(CC)c1ccc(/C=N/Nc2ncnc3nc[nH]c23)cc1 was read as GPR151 ag inactive, TEAD-YAP inh 76, MITF inh inactive and FBW7 activator inactive.
`CCCCNCCOCCOc1cccc(C(C)C)c1` gave GPR151 ag inactive, TEAD-YAP inh inactive, MITF inh inactive and FBW7 activator inactive.
`Clc1cccc(-n2cc(-c3ccccc3)c3c(NCc4cccs4)ncnc32)c1` gave GPR151 ag inactive, TEAD-YAP inh inactive, MITF inh inactive and FBW7 activator inactive.
Cc1ccc(OCCN)c(Br)c1 was read as GPR151 ag inactive, TEAD-YAP inh inactive, MITF inh inactive and FBW7 activator inactive.
`C=CCN1/C(=C/c2cc[n+](C)cc2)Sc2ccccc21` gave GPR151 ag inactive, TEAD-YAP inh 87.5, MITF inh inactive and FBW7 activator inactive.
`CN(C)c1cccc(Nc2ccnc3c(-c4cccc(O)c4)cnn23)c1` gave GPR151 ag inactive, TEAD-YAP inh 65, MITF inh inactive and FBW7 activator inactive.
Screening O=C(COC(=O)c1ccc[nH]c1=O)NCc1ccc(F)cc1 returned GPR151 ag inactive, TEAD-YAP inh inactive, MITF inh inactive and FBW7 activator inactive.
For COc1ccc(C=C(C(=O)Nc2ccccc2OC)C(=O)Nc2ccccc2OC)cc1O the results were GPR151 ag inactive, TEAD-YAP inh 57, MITF inh inactive and FBW7 activator inactive.
`O=C(CN1C(=O)COc2cc(S(=O)(=O)NC3CCCC3)ccc21)NC1CCCC1` gave GPR151 ag inactive, TEAD-YAP inh inactive, MITF inh inactive and FBW7 activator inactive.
For CC1=C(C(=O)Nc2cc(Cl)ccc2C)C(c2ccc(N(C)C)cc2)NC(=S)N1 (centres undefined) the results were GPR151 ag inactive, TEAD-YAP inh inactive, MITF inh inactive and FBW7 activator inactive.
`Cc1ccc(Nc2nc(-c3c(C)nc4ccccn34)cs2)c(C)c1` gave GPR151 ag inactive, TEAD-YAP inh 53, MITF inh inactive and FBW7 activator inactive.
Screening CCOC(=O)c1c(NC(=O)c2cc([N+](=O)[O-])nn2Cc2ccccc2)sc2c1CCCC2 returned GPR151 ag inactive, TEAD-YAP inh inactive, MITF inh inactive and FBW7 activator inactive.
`CC(C)c1cc(C(=O)NCCc2ccccc2)nn1-c1nc2ccccc2s1` gave GPR151 ag inactive, TEAD-YAP inh 44, MITF inh inactive and FBW7 activator inactive.
Screening O=C(CCNC(=O)c1ccccc1Cl)NCCCN1CCOCC1 returned GPR151 ag inactive, TEAD-YAP inh inactive, MITF inh inactive and FBW7 activator inactive.
`CS(=O)(=O)N(CC(=O)N1CCOCC1)c1ccc(Oc2ccccc2)cc1` gave GPR151 ag inactive, TEAD-YAP inh inactive, MITF inh inactive and FBW7 activator inactive.
For O=C1N[C@H](CO)C(=O)N2CCN(C(=O)c3ccccc3)C[C@H]12 the results were GPR151 ag inactive, TEAD-YAP inh inactive, MITF inh inactive and FBW7 activator inactive.
CN(C)c1ccc(C(O)Cc2nc3ccccc3n2C)cc1 (centres undefined) was read as GPR151 ag inactive, TEAD-YAP inh 95, MITF inh inactive and FBW7 activator inactive.
For O=S(=O)(NCc1ccccc1)c1ccc2c(c1)OCCCO2 the results were GPR151 ag inactive, TEAD-YAP inh inactive, MITF inh inactive and FBW7 activator inactive.
COC(=O)C(=O)CC(=O)c1cccs1 was read as GPR151 ag inactive, TEAD-YAP inh inactive, MITF inh inactive and FBW7 activator inactive.
`CNS(=O)(=O)c1cc(-c2nnc(Nc3ccc(C(=O)Nc4ccccc4)cc3)c3ccccc23)ccc1C` gave GPR151 ag inactive, TEAD-YAP inh inactive, MITF inh inactive and FBW7 activator inactive.
`COc1ccc(-n2nnnc2C2(Nc3cccc(Cl)c3)CCCCC2)cc1` gave GPR151 ag inactive, TEAD-YAP inh 48.4, MITF inh inactive and FBW7 activator inactive.
`Cn1cc(S(=O)(=O)N2CCOCC2)cc1C(=O)N1CCOCC1` gave GPR151 ag inactive, TEAD-YAP inh inactive, MITF inh inactive and FBW7 activator inactive.
COc1ccccc1NC(=O)Cn1cc(C(C)=O)c2ccccc21 was read as GPR151 ag inactive, TEAD-YAP inh 37, MITF inh inactive and FBW7 activator inactive.
Screening COc1ccc(/C=C/C(=O)Nc2ccc([N+](=O)[O-])cc2OC)cc1 returned GPR151 ag inactive, TEAD-YAP inh inactive, MITF inh inactive and FBW7 activator inactive.
COC(=O)c1cccc2c1N[C@@H](c1ccc(C(=O)O)cc1)[C@H]1CC=C[C@@H]21 was read as GPR151 ag inactive, TEAD-YAP inh inactive, MITF inh 59 and FBW7 activator inactive.
For O=C(Nc1ccc(F)cc1)N1CCN(Cc2nnnn2-c2ccc(F)c(F)c2)CC1 the results were GPR151 ag inactive, TEAD-YAP inh inactive, MITF inh inactive and FBW7 activator inactive.
Screening CC(=O)NC(Nc1nnc(-c2ccc(C)cc2)s1)C(Cl)(Cl)Cl (centres undefined) returned GPR151 ag inactive, TEAD-YAP inh 49.3, MITF inh inactive and FBW7 activator inactive.
Oc1ccc(C=Nc2ccccc2)c(O)c1O was read as GPR151 ag inactive, TEAD-YAP inh inactive, MITF inh 84.9 and FBW7 activator inactive.
Screening COc1cc(-c2cc(=O)c3cc(O)ccc3o2)cc(OC)c1OC returned GPR151 ag inactive, TEAD-YAP inh inactive, MITF inh inactive and FBW7 activator inactive.
Cc1ccc(-n2ncc3c(SCC(=O)NCc4ccco4)ncnc32)c(C)c1 was read as GPR151 ag inactive, TEAD-YAP inh 38.7, MITF inh inactive and FBW7 activator inactive.
Screening CCN(CC)c1ccc2cc(N3C(=O)CCC3=O)c(=O)oc2c1 returned GPR151 ag inactive, TEAD-YAP inh 62.1, MITF inh inactive and FBW7 activator inactive.
For O=C(CSc1nc2ccccc2c(=O)n1CCCN1CCCCC1)Nc1ccccc1Cl the results were GPR151 ag inactive, TEAD-YAP inh inactive, MITF inh inactive and FBW7 activator inactive.
For C=CCOC(=O)C1=C(C)NC(=S)NC1c1ccc(C(=O)OC)cc1 (centres undefined) the results were GPR151 ag inactive, TEAD-YAP inh 36, MITF inh inactive and FBW7 activator inactive.
Cc1cccc(NC(=O)CC2(CC(=O)O)CCCC2)c1 was read as GPR151 ag inactive, TEAD-YAP inh inactive, MITF inh inactive and FBW7 activator inactive.
COc1ccc(-c2nnc(NC(=O)c3ccccc3C)s2)cc1OC was read as GPR151 ag inactive, TEAD-YAP inh inactive, MITF inh inactive and FBW7 activator inactive.
For O=C(NCc1nc2ccccc2[nH]1)c1cccc(-c2ccc(N3CCOCC3)nc2)c1 the results were GPR151 ag inactive, TEAD-YAP inh 43, MITF inh inactive and FBW7 activator inactive.
Screening Cc1c(C(=O)OC(C)C)[nH]c2c1C(=O)CC(c1ccccc1)C2 (centres undefined) returned GPR151 ag inactive, TEAD-YAP inh 51, MITF inh inactive and FBW7 activator inactive.

High-throughput results: PubChem, The Scripps Research Institute Molecular Screening Center
